Experimental findings from PubChem BioAssay (NCATS) are described below.

For assay [1], the target named is 3',5'-cyclic-AMP phosphodiesterase 4B (Homo sapiens) (UniProt Q07343). Briefly: qHTS Assay for Inhibitors of PDE-IV (AID 607; active = well fitted activation curve with a large enough effect in the main read-out, with a control signal flat, not every such curve was filed as active; note: % of control where 0% means no effect). An outline of the steps:
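The readout is membrane depolarisation from a cAMP-sensing CNG channel, detected with a potential dye at ex 535/em 590. Cells were HEK293-derived (endogenous PDE-IV) at 1000 cells/well, titrated up to 22.9 uM final.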
A general note: qHTS replaces the single test concentration by a dilution series.

The target in assay [2] is Guanine nucleotide-binding protein G(i) subunit alpha-1 (Homo sapiens) (UniProt P63096). Briefly: qHTS Assay for Inhibitors of RGS12 GoLoco Motif Activity (Green Fluorophore) (AID 879). Note: potency is the fitted concentration of half-maximal effect. An outline of the steps: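 Fluorescence polarization assay: 50 nM Gαi1 with 10 nM FITC-labeled RGS12 GoLoco peptide in 10 mM Tris pH 7.5, 150 mM NaCl, 0.1 mM GDP, 0.05% NP40, 10 min at room temperature with compound.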

The target in assay [3] is Cytochrome P450 2D6 (Homo sapiens) (UniProt P10635). Briefly: qHTS Assay for Inhibitors and Substrates of Cytochrome P450 2D6 (AID 891). Note: nearly all actives have a fitted effect of over 60% in size. Note: potency is the fitted concentration of half-maximal effect. The method in brief: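 Human CYP2D6 (5 nM) with 30 uM Luciferin-ME EGE (at Km) in 100 mM KPO4, compound preincubated 10 min, then NADPH regeneration system for 60 min at room temperature. Luciferin read by luminescence; normalized to 1.43 uM quinidine.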

Assay [4] in a line: qHTS Assay for Identification of Small Molecule Antagonists for NFkB Signaling Pathway (AID 895; active = well fitted inhibition curve with a large enough effect in the signal ratio, with a control signal flat, not every such curve was filed as active; the % refers to the signal ratio; note: potency is the fitted concentration of half-maximal effect). An outline of the steps:
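Beta-lactamase reporter read-out (460 and 530 nm emission ratio, 405 nm excitation, 2 hrs substrate loading RT) after 5 hr stimulation with 10 pM TNF alpha in compound-treated NFkB-bla ME-180 cells in low-serum medium.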

The target of assay [5] is Cytochrome P450 2C19 (Homo sapiens) (UniProt P33261). Kind of assay: qHTS Assay for Inhibitors and Substrates of Cytochrome P450 2C19 (AID 899). Note: nearly all actives have a fitted effect of over 60% in size. Note: potency is the fitted concentration of half-maximal effect. The method in brief: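 Luminescence readout of luciferin formed from 10uM Luciferin-H EGE (KM level) by 5 nM CYP2C19 in 50mM KPO4. 60 min NADPH-driven reaction at 37C after 10 min compound preincubation; data scaled to 57uM ketoconazole inhibition.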

In assay [6] the target is Cytochrome P450 2C9 (Homo sapiens) (UniProt P11712). Briefly: qHTS Assay for Inhibitors and Substrates of Cytochrome P450 2C9 (AID 883). Note: nearly all actives have a fitted effect of over 60% in size. Note: potency is the fitted concentration of half-maximal effect. The method in brief:
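Luminescent read-out of deoxyluciferin hydroxylation, normalized to 57uM sulphaphenazole (AC100). Reaction: 10nM enzyme, 100uM Luciferin-H (equal to KM), 25mM KPO4, 10 min compound preincubation, then 60 min with NADPH regeneration, both at 37C.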

A short description of assay [7]: qHTS Assay for Identification of Small Molecule Agonists for Hypoxia Response Element Signaling Pathway (AID 914; active = well fitted activation curve with a large enough effect in the signal ratio, with a control signal flat, not every such curve was filed as active; the % refers to the signal ratio; note: % of control where 0% means no effect). Particulars: ME-180 (cervical carcinoma) HRE-bla reporter, beta-lactamase ratio, CoCl2, 17 h; stronger effect = higher value. An outline of the steps:
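Positive modulation of EC50 CoCl2-induced hypoxia response element signaling is measured in ME-180 cells with a beta-lactamase reporter. Compounds are titrated, incubation runs 17 hours, and %Activity derives from the blue/green ratio.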

Assay [8] is described as follows: Confirmation and Secondary Assay for Modulators of Hemoglobin Beta Chain Splicing at IVS2 654 locus (AID 910).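 Note: HeLa cells stably carrying EGFP split by mutant beta-globin IVS2-654 intron; per-well total GFP intensity by laser scanning cytometry after 2-day treatment; % of control where 0% means no effect.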 The method in brief:
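Readout: per-well total peak green fluorescence (488 nm ex, 500–520 nm em) from objects 5–250 µm, reflecting correct splicing of an EGFP-654 reporter. Compounds were applied for 2 days at 37 °C to overnight-plated HeLa EGFP-654 cells; controls were DMSO and 500 nM IVS2-654 PNA.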

Where “and” joins values, the source holds several entries; their conditions need not be identical. Equal entries are not always repeated. Results filed as inconclusive are left out. A structure can be active in one record and inactive in another. Calls of active or inactive are those of the source. Unless noted, calls come from the whole dose curve; as a rule, active = well fitted curve in the direction sought with a large enough effect; inconclusive = small, poorly fitted or top-dose-only effect, or another doubt; inactive = no such curve, though single readings can be large; an effect the other way counts as inactive or inconclusive.

Sequence of Cytochrome P450 2C19 (Homo sapiens) (P33261 whole entry, looked up): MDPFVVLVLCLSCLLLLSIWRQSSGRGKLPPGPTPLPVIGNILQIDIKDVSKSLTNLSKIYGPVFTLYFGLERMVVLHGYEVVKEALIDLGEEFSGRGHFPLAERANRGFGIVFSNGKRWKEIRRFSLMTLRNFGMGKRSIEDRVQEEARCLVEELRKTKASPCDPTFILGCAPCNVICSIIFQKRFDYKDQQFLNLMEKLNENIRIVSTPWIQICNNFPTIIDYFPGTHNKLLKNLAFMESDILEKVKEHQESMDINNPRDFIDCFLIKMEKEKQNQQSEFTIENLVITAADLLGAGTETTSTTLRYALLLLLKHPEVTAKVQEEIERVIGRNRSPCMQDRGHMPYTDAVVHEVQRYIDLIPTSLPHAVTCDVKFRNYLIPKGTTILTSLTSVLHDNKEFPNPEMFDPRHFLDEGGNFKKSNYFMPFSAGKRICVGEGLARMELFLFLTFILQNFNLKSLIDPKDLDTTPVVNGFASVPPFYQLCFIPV
Sequence of Cytochrome P450 2C9 (Homo sapiens) (P11712 whole entry, looked up): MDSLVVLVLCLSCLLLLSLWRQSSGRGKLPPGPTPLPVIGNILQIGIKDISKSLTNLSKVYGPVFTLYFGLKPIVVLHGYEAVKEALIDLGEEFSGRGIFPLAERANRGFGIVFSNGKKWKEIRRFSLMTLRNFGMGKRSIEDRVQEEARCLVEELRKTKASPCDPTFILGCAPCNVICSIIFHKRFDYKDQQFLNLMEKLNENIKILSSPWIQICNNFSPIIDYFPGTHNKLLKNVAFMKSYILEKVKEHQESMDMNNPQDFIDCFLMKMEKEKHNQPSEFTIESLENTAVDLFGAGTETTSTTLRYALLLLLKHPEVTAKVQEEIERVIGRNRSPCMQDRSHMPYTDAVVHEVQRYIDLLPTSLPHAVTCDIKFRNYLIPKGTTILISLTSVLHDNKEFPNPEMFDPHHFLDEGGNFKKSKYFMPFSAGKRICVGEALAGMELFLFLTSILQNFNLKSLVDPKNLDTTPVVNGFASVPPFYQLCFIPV
Sequence of 3',5'-cyclic-AMP phosphodiesterase 4B (Homo sapiens) (Q07343 whole entry, looked up): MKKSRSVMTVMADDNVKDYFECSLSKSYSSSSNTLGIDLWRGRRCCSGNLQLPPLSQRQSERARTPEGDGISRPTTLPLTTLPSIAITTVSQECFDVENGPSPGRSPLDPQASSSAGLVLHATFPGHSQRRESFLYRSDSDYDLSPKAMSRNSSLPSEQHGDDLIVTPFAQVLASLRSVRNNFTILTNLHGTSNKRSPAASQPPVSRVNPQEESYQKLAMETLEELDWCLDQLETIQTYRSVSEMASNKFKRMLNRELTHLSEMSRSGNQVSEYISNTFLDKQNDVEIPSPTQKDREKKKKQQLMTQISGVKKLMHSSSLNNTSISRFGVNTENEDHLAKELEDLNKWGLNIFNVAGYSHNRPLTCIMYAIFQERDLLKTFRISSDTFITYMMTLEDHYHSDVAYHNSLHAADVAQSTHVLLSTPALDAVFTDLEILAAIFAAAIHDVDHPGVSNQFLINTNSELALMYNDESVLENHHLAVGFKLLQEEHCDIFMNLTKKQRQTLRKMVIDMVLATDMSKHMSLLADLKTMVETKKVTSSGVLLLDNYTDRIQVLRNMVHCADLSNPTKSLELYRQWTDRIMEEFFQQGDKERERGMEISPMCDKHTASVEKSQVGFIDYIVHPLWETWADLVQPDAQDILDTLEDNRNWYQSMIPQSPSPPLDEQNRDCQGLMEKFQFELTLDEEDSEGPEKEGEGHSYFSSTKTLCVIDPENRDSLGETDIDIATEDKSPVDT
Sequence of Guanine nucleotide-binding protein G(i) subunit alpha-1 (Homo sapiens) (P63096 whole entry, looked up): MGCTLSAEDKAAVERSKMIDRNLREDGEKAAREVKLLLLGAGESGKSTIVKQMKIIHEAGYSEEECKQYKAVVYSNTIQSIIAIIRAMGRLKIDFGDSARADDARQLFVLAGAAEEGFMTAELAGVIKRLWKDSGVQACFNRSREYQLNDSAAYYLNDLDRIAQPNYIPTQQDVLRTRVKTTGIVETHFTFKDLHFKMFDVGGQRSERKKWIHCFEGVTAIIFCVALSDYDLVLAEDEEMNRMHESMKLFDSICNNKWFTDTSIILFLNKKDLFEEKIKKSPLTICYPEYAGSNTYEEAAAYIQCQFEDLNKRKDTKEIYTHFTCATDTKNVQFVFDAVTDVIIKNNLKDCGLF
Sequence of Cytochrome P450 2D6 (Homo sapiens) (P10635 whole entry, looked up): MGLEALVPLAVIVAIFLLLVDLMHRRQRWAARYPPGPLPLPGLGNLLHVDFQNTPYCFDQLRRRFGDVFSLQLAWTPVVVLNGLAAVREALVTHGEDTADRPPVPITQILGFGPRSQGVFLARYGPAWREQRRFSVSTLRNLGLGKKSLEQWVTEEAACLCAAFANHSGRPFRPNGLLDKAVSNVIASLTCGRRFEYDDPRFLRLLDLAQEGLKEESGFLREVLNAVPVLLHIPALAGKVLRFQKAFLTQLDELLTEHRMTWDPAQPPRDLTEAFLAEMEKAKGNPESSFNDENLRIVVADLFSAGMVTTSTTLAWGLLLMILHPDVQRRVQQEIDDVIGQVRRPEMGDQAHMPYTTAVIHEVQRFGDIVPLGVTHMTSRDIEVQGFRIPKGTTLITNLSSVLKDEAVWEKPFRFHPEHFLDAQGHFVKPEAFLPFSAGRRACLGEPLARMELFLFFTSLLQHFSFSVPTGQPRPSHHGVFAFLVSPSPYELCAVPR

On to `CCC(=O)c1ccc2c(c1)N(CCCN(C)C)c1ccccc1S2`, for which the Potency entry in assay [1], in assay [2] and in assay [4] was “inactive” in each case. Further, the Potency in assay [3] was 2 µM (active).

Regarding `CCN(CC)CC(=O)Nc1c(C)cccc1C`, the Potency result in assay [1], in assay [2] and in assay [4] was “inactive” throughout.

As to `O=C(CCNNC(=O)c1ccncc1)NCc1ccccc1`, the Potency entry in assay [1], in assay [2] and in assay [5] was “inactive” in each case.

As for `C#CCN(C)CCCOc1ccc(Cl)cc1Cl`, the Potency result in assay [1] and in assay [2] was “inactive” throughout. Moreover, the Potency in assay [3] is 2 µM (active) and 398 nM (active); in assay [5], 5.01 µM (active) and 2.51 µM (active).

For `C[N+](C)(C)CCOC(=O)CCC(=O)OCC[N+](C)(C)C`, the Potency entry in assay [1] and in assay [2] was “inactive” in each case.

Turning to `CN1CCN(C2=Nc3ccccc3Oc3ccc(Cl)cc32)CC1`, the Potency result in assay [1], in assay [2] and in assay [4] was “inactive” in each case.

Turning to `CCN(CC)CCNC(=O)c1cc(S(C)(=O)=O)ccc1OC`, the Potency entry in assay [1], in assay [2], in assay [6] and in assay [4] was “inactive” each time.

On to `CCc1cccc(N(C)C(N)=Nc2cccc3ccccc23)c1`, for which the Potency entry in assay [1], in assay [2] and in assay [4] was “inactive” each time. The Potency in assay [3] was 0.199 µM (active). The activation in assay [7] is -13% (inactive).

As for `O=C(O)CN(CCOCCOCCN(CC(=O)O)CC(=O)O)CC(=O)O`, the Potency result in assay [1], in assay [2] and in assay [4] was “inactive” each time.

For the compound `CN(C)CC/C=C1\c2ccccc2COc2ccccc21`, the Potency entry in assay [1] and in assay [2] was “inactive” each time. Also, in assay [3], the Potency was 3.16 µM (active) and 3.98 µM (active).

For the compound `CC1=C(C)C(=O)C(CCCCC#CCCCC#CCO)=C(C)C1=O`, the Potency result in assay [1] and in assay [2] was “inactive” each time. Further, the Potency in assay [6] is 5.01 µM (active); in assay [3], 31.6 µM (active); in assay [5], 5.01 µM (active).

For the compound `NC(N)=NC(=O)Cc1c(Cl)cccc1Cl`, the Potency entry in assay [1], in assay [2] and in assay [6] was “inactive” each time. Further, the Potency in assay [3] is 0.126 µM (active); in assay [5], 0.251 µM (active).

For the compound `Cc1nc2c([nH]1)c(=O)n(C)c(=O)n2Cc1ccco1`, the Potency entry in assay [1], in assay [2] and in assay [5] was “inactive” throughout. Besides, the Potency in assay [4] is 0.0631 µM (active).

`CC(C)[N+](C)(CCOC(=O)C1c2ccccc2Oc2ccccc21)C(C)C`: the Potency result in assay [1] and in assay [2] was “inactive” in each case. Also, the Potency in assay [3] was 1.26 µM (active). Also, the compound was called inactive in assay [8].

Regarding `c1cnc(N2CCN(Cc3ccc4c(c3)OCO4)CC2)nc1`, the Potency result in assay [1] and in assay [2] was “inactive” in each case. Further, the Potency in assay [3] is 0.199 µM (active); in assay [5], 2 µM (active) and 631 nM (active).

On to `FC(F)(F)c1ccccc1-n1ccnc1`, for which the Potency entry in assay [1] and in assay [2] was “inactive” each time. The Potency in assay [3] was 6.31 µM (active).

With `Cc1nc2ccccn2c(=O)c1CCN1CCC(C(=O)c2ccc(F)cc2)CC1`, the Potency result in assay [1], in assay [2], in assay [6], in assay [4] and in assay [5] was “inactive” in each case. Besides, the result in assay [8] was inactive.

Take `CCO/C([O-])=N/c1c[n+](N2CCOCC2)no1`: the Potency result in assay [1], in assay [2], in assay [6], in assay [3] and in assay [5] was “inactive” throughout. In assay [8], the compound was called inactive.

In the case of `CN(C(=O)CCCOc1ccc2[nH]c(=O)ccc2c1)C1CCCCC1`, the Potency entry in assay [1], in assay [2], in assay [6], in assay [3] and in assay [5] was “inactive” in each case.

As to `Cc1scc2c1N(C(=O)CN1CCN(C)CC1)c1ccccc1NC2=O`, the Potency result in assay [1] and in assay [2] was “inactive” throughout. Also, the Potency is 2.51 µM (active) in assay [6]; 5.01 µM (active) in assay [3]; “inactive and 3.98 µM (active)” in assay [5].

Consider `CC(=O)Oc1cc(C(C)C)c(OCCN(C)C)cc1C`, for which the Potency result in assay [1], in assay [2] and in assay [4] was “inactive” throughout.

Turning to `CN(C)C(=O)Oc1cccc([N+](C)(C)C)c1`, the Potency result in assay [1], in assay [2] and in assay [4] was “inactive” each time.

As for `CN(C)CCOC(=O)COc1ccc(Cl)cc1`, the Potency entry in assay [1], in assay [2] and in assay [5] was “inactive” each time.

Take `CC[N+](C)(C)c1cccc(O)c1`: the Potency entry in assay [1], in assay [2] and in assay [4] was “inactive” each time. Moreover, the call in assay [8] was inactive.

As for `CC(=O)Nc1nnc(S(N)(=O)=O)s1`, the Potency result in assay [1], in assay [2], in assay [6], in assay [3], in assay [4] and in assay [5] was “inactive” each time. Besides, the activation in assay [7] is 10.9% (inactive) and -10.2% (inactive) and -6.49% (inactive).

On to `Brc1c(NC2=NCCN2)ccc2nccnc12`, for which the Potency entry in assay [1], in assay [2], in assay [6], in assay [4] and in assay [5] was “inactive” in each case.

Consider `CN(C)CCCN1c2ccccc2Sc2ccc(C(F)(F)F)cc21`, for which the Potency result in assay [1] and in assay [2] was “inactive” in each case. Further, in assay [3], the Potency is 794 nM (active) and 398 nM (active). In assay [7], the activation was 12.9% (inactive).

On to `CCCOc1ccccc1-c1nc2n[nH]nc2c(=O)[nH]1`, for which the Potency result in assay [1], in assay [2] and in assay [4] was “inactive” each time.

With `C[n+]1cc2c3c(ccc2c2ccc4cc5c(cc4c21)OCO5)OCO3`, the Potency result in assay [1] was “inactive”. In addition, the Potency in assay [2] is 12.6 µM (active); in assay [4], 10 µM (active); in assay [5], 6.31 µM (active).

For the compound `CCCC(C(=O)OCCN(CC)CC)(c1ccccc1)c1ccccc1`, the Potency result in assay [1] and in assay [2] was “inactive” in each case. In addition, in assay [3], the Potency is 63.1 nM (active) and 15.8 nM (active).

Take `Cc1ccc(=O)n(-c2ccccc2)c1`: the Potency result in assay [1], in assay [2], in assay [6], in assay [3], in assay [4] and in assay [5] was “inactive” each time.

For `CC1=NS(=O)(=O)c2cc(Cl)ccc2N1`, the Potency result in assay [1], in assay [2], in assay [6] and in assay [5] was “inactive” each time. Besides, the Potency entry in assay [3] is “inactive and 7.94 µM (active)”. Further, the call in assay [8] was inactive.
